# Experimental data: PubChem BioAssay AID1117273 (Broad Institute, 2014)
# The source made the active and inactive calls. No rule for the calls is given here.
# Assay: inhibitors of orthopox early gene expression, dose response, cell-based, single fluorophore reporter, dry powder (AID 1117273)
# Details: orthopoxvirus-infected cells, early gene fluorescent reporter; at 10 µM; active compounds read high
row,SMILES,inhibition
1,C[C@@H](O)C#Cc1ccc2c(c1)O[C@@H](CN(C)Cc1ccc(-c3cccc(Cl)c3)cc1)[C@@H](C)CN([C@@H](C)CO)S2(=O)=O,48.5% (inactive)
2,Cc1cccc(-c2ccc(CN(C)C[C@@H]3Oc4cc(C#C[C@@H](C)O)ccc4S(=O)(=O)N([C@@H](C)CO)C[C@@H]3C)cc2)c1,48% (inactive)
3,C[C@@H](O)C#Cc1ccc2c(c1)O[C@@H](CN(C)Cc1ccc(-c3ccc(Cl)cc3)cc1)[C@@H](C)CN([C@@H](C)CO)S2(=O)=O,17.2% (inactive)
4,COc1ccccc1-c1ccc(CN(C)C[C@@H]2Oc3cc(C#C[C@@H](C)O)ccc3S(=O)(=O)N([C@@H](C)CO)C[C@@H]2C)cc1,-12.9% (inactive)
5,Cc1ccccc1-c1ccc(CN(C)C[C@@H]2Oc3cc(C#C[C@@H](C)O)ccc3S(=O)(=O)N([C@@H](C)CO)C[C@@H]2C)cc1,63.3% (inactive)
6,C[C@@H](O)C#Cc1ccc2c(c1)O[C@@H](CN(C)Cc1ccc(-c3ccccc3Cl)cc1)[C@@H](C)CN([C@@H](C)CO)S2(=O)=O,59.3% (inactive)
7,Cc1ccc(-c2ccc(CN(C)C[C@@H]3Oc4cc(C#C[C@@H](C)O)ccc4S(=O)(=O)N([C@@H](C)CO)C[C@@H]3C)cc2)cc1,32.5% (inactive)
